# CYP2C9 inh: blockers of cytochrome P450 2C9 activity – biochemical, luminescence, ADME assay, primary screen; P11712; CYP2C9 Supersomes, luciferin-H conversion; inhibition, % at 5 µM; actives 20% (n = 96,000);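 active = blocking of liver enzyme CYP2C9 beyond about 50% at 5 µM, limit read from the data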
# Target sequence (P11712 whole entry, looked up): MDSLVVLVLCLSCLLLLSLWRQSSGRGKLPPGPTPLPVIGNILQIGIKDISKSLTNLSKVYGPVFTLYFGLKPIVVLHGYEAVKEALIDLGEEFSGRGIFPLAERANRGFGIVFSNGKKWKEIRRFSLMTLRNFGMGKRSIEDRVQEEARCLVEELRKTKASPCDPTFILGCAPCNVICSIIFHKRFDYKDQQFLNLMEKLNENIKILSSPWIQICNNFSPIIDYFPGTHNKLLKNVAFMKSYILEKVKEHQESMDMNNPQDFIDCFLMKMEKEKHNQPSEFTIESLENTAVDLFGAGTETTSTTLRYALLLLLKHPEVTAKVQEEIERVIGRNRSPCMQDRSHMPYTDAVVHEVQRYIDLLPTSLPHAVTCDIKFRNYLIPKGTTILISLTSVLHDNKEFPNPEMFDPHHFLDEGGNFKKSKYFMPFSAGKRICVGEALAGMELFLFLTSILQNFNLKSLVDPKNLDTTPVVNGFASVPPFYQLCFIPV
# CYP2C19 inhib: blockers of cytochrome P450 2C19 activity – biochemical, luminescence, ADME assay, primary screen. P33261. CYP2C19 Supersomes, luciferin-H EGE luminescence, 30 min. inhibition, % at 5 µM. actives 21% (n = 96,000). AID 778, 2007;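 active = CYP2C19 inhibition above a set limit at 5 µM in the primary screen, cut at about 50% in these data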;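 note: plate controls were negative control wells for no effect and 2.5 mM tranylcypromine positive control for full effect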
# CYP2C19 activ: human CYP2C19 activators, primary screen, biochemical, luminescence; Cytochrome P450 2C19 (Homo sapiens), P33261; recombinant CYP2C19, luciferin-H EGE luminescence; stronger effect = higher value; 0 = fully inhibited enzyme, 1 = untreated enzyme; activation factor at 5 µM; 96,000 tested, under 10 active; AID 1025, 2008;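 active = activation factor of at least 2 at 5 µM in the primary screen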;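 note: 0 = wells with 2.5 mM tranylcypromine and 1 = vehicle-only wells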
# CYP2C9 activ: human CYP2C9 activators, primary screen, biochemical, luminescence | Cytochrome P450 2C9 (Homo sapiens), P11712 | recombinant CYP2C9, luciferin-H conversion; stronger effect = higher value; factor 1 = untreated enzyme, 0 = blocked | activation factor at 5 µM | actives 1.4% (n = 96,000);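 active = activation factor of 2 or more for CYP2C9 at a 5 µM dose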;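 note: 0 = sulfaphenazole-blocked wells and 1 = vehicle-only wells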
# PLAP activator: PLAP enzyme activators, biochemical, luminescence, HTS; purified PLAP enzyme, luminescent substrate read-out; stronger effect = higher value; activation fold at 20 µM; actives 1.2% (n = 96,000); in the data active = activation fold above about 2
# * hit, by the source's call; . = no result shown. Only some compounds are listed: those with a hit (about 31% of all), similar ones and a draw of the others.
SMILES,CYP2C9 inh,CYP2C19 inhib,CYP2C19 activ,CYP2C9 activ,PLAP activator
Cc1c(C2N3CC4(C)CN2CC(C)(C3)C4=O)c2ccccc2n1C (centres undefined),-17.9,21.3,0.8,1.2,0.9
COc1ccc2nc(NC(=O)c3ccc4ncsc4c3)sc2c1,53.8*,-5.5,1.1,0.5,1
COc1ccccc1NC(=O)C1=C(C)Nc2nc(-c3cccs3)nn2C1c1cccc(O)c1 (centres undefined),69.5*,32.8,0.7,0.3,1.3
Cc1cc(C)c2cccc(NC(=S)NC(=O)c3ccccc3)c2n1,-25.0,-5.8,1.1,1.3,1
Cc1cc(C(=O)NC(C)c2ccncc2)cs1 (centres undefined),44.2,39.4,0.6,0.6,1.2
COc1ccc(C(=N/O)/C(=N/O)c2ccc(OC)cc2)cc1,26.7,59.6*,0.4,0.7,1.1
Cc1cc(NC(=O)CSc2nc(-c3cccs3)cc(C(F)(F)F)n2)no1,-17.9,-21.3,1.2,1.2,0.9
O=C(c1ccc(Cl)cc1)c1nnc(-c2ccncc2)o1,46.9,78.3*,0.2,0.5,0.9
Cc1ccc(S(=O)(=O)N2CCN(S(=O)(=O)N3CCOCC3)CC2)cc1C,-6.5,50.1*,0.5,1.1,1
O=C(N/N=C\c1ccc(-c2ccccc2[N+](=O)[O-])o1)C1COc2cc3ccccc3cc2O1 (centres undefined),52.6*,40.8,0.6,0.5,1.2
Cc1noc(C)c1COc1cccc(C(=O)Nc2ccc(C#N)cc2)c1,25.7,5.0,0.9,0.7,1
O=C(NCc1ccccc1C(F)(F)F)C12CN(Cc3ccccc3)CC1C(c1ccc([N+](=O)[O-])cc1)=NO2 (centres undefined),36.7,43.6,0.6,0.6,1.3
CC1(C)OC(=O)N(Cc2ccco2)C1(C)O (centres undefined),-5.7,0.0,1,1.1,1.3
NC(=O)NCC12CC3CC(CC(C3)C1)C2,-6.2,0.8,1,1.1,1.1
COCc1[nH]nc2c1C(c1ccc(OC)cc1)C(C#N)=C(N)O2 (centres undefined),37.1,30.7,0.7,0.6,0.9
O=C(NC1CC1)C1CCN(Cc2cnn(-c3ccccc3)c2-n2cccc2)CC1,7.9,8.9,0.9,0.9,2*
COCc1cc(=O)[nH]c(/N=C(\N)Nc2cccc(C)c2)n1,0.0,-4.6,1,1,2.4*
CC(C)Sc1nc(N2CCCC2)c2c(c1C#N)CC(C)(C)OC2,86.7*,60.9*,0.4,0.1,1
COc1ccc(CN(C(=O)c2oc3ccccc3c2C)C2CCS(=O)(=O)C2)cc1OC (centres undefined),95.6*,75.2*,0.2,0,1.3
CCc1ccc2[nH]c(=O)c(CN(Cc3ccccc3)C(=O)Nc3ccccc3OC)cc2c1,90.3*,85.6*,0.1,0.1,1.5
O=C(NCc1cccs1)c1cc(-c2cccc(Cl)c2)on1,-21.6,10.9,0.9,1.2,0.9
O=C(CSc1ncnc2c1oc1ccccc12)N1CCc2ccccc2C1,17.7,12.3,0.9,0.8,0.9
CC(O)CNc1nc2ccccc2n1CC(=O)NCCc1ccc(Cl)cc1 (centres undefined),36.3,50.3*,0.5,0.6,1.5
CSc1nc(Oc2ccc(Cl)cc2)c2sccc2n1,-15.3,25.2,0.7,1.2,1
CC(C)N(C(=O)NC(=O)NCC1CCCO1)S(C)(=O)=O (centres undefined),-9.4,3.7,1,1.1,0.9
SMILES,CYP2C9 inh,CYP2C19 inhib,CYP2C19 activ,CYP2C9 activ,PLAP activator
COc1cc(NC(=O)c2ccc(CNc3c(N4CCOCC4)c(=O)c3=O)cc2)cc(OC)c1,35.5,8.9,0.9,0.6,1
Cc1ccc2[nH]cc(C(=O)CN3CCOCC3)c2c1,8.5,17.1,0.8,0.9,0.9
COc1ccc(OC)c(NC(=O)Cn2cc(C#N)c3cc(Br)ccc32)c1,99.4*,92.9*,0.1,0,0.9
COc1ccc(CN(C)C(=O)COC(=O)c2ccc3c(c2)OCO3)cc1OC,61.0*,32.1,0.7,0.4,0.9
CSc1nnc(-c2cnccn2)n1CCCN1CCCC1=O,3.7,0.1,1,1,1
CCc1ccccc1NC(=O)c1cc2sccc2n1C,-9.7,25.3,0.7,1.1,0.9
COC(=O)CN(c1c(C)cccc1C)S(C)(=O)=O,0.9,56.0*,0.4,1,1
CC(=O)Nc1c(NCC(C)C)c2ccccc2oc1=O,.,.,.,.,0.8
Cc1ccccc1NS(=O)(=O)c1cc(C(=O)NCc2ccco2)ccc1C,68.7*,37.0,0.6,0.3,1.2
Nc1c(S(=O)(=O)c2cccs2)c2nc3ccccc3nc2n1Cc1cccs1,32.8,1.3,1,0.7,0.9
O=c1c(-c2ccnn2-c2cccc(Cl)c2)cnc2n1CCS2,45.8,91.1*,0.1,0.5,0.9
CCOC(=O)C(NC(C)=O)C(OC(C)=O)c1cccc(N(CCO)CCO)c1 (centres undefined),0.2,-2.4,1,1,1.2
CCN(Cc1ccccc1)C(c1cc2ccc(C)cc2[nH]c1=O)c1nnnn1CCOC (centres undefined),55.2*,7.0,0.9,0.4,1.7
CCc1cccc(CC)c1N(COC)C(=O)Cn1ccccc1=N,-3.3,-13.0,1.1,1,0.8
O=C(CN1C(=O)c2ccccc2S1(=O)=O)N1CCN(c2ccc(F)cc2)CC1,-12.2,-3.3,1,1.1,0.9
CCOc1ccc(NC(=O)c2cnsn2)cc1,41.6,62.3*,0.4,0.6,0.8
COc1ccc(CSc2nnc(Cc3sc(-c4ccccc4)nc3-c3ccccc3)o2)cc1,67.3*,6.0,0.9,0.3,0.9
Cc1ccc(-c2nnc(SCC(=O)CC(=O)Nc3ccccc3)n2-c2ccccc2)cc1,19.9,2.7,1,0.8,0.9
COc1cccc(-c2noc(N)c2C#N)c1,11.0,10.2,0.9,0.9,0.9
COc1ccc(C(=O)Oc2ccc(=O)n(-c3ccccc3)n2)cc1,3.2,-9.0,1.1,1,0.9
COc1ccc(OC)c(S(=O)(=O)N2CCN(C)CC2)c1,11.9,45.3,0.5,0.9,1.2
COC(=O)c1ccccc1NC(=S)NC(=O)c1ccccc1C,26.7,51.2*,0.5,0.7,0.9
C=CCn1c(SCc2csc(C)n2)nc2sc3c(c2c1=O)CCCC3,50.4*,20.8,0.8,0.5,1.6
Cc1ccc(C(=O)NC(=S)Nc2cc(C(F)(F)F)ccc2Cl)cc1,-91.5,15.5,0.8,1.9,1
